The panel holds about 83,000 compounds, 20% with a hit somewhere; the sample as a whole holds those more often.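 Single-concentration screen, 48 h exposure, 96-well plates. Endpoint: percent growth. Below 10 = active.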 Unmarked numbers belong to inactive results. Calls of active or inactive are those of the source.

Among the data in PubChem BioAssay (NCI) are growth values, retold here.

Some test systems named below: NCI-H23 lung; NCI-H226 lung; NCI-H322M lung; HOP-62 NSCLC; HOP-92 NSCLC; NCI-H522 lung; A549/ATCC NSCLC; 786-0 renal; COLO 205 colon; DU-145 prostate; K-562 leukemia; MALME-3M melanoma; MDA-MB-231 breast; RXF 393 renal; SF-268 CNS; SF-295 CNS; SF-539 CNS; UACC-257 melanoma; M14 melanoma.
Holding throughout (assay): NCI-60 one-dose screen, 48 h (100 = growth as untreated, 0 = no growth, -100 = all killed)
Details in all cases: 10 µM unless noted

Consider `CCC1S/C(=N\N=C(/C)c2cccs2)N(c2ccccc2)C1=O` (stereo not drawn), for which the growth in the test on NCI-H23 lung was 101%; in the test on NCI-H226 lung, 136%; with NCI-H322M lung it was 109%; with HOP-62 NSCLC, 65.4%; with HOP-92 NSCLC it was 85.1%; with NCI-H522 lung it was 82.2%. Also, the growth in the test on A549/ATCC NSCLC is 89.5%; in the test on 786-0 renal, 86.2%; in the test with COLO 205 colon, 114%; with DU-145 prostate, 123%; with K-562 leukemia, 110%; in the test with MALME-3M melanoma it was 181%. Further, the growth with MDA-MB-231 breast was 97.7%; in the test with RXF 393 renal it was 97.3%; with SF-268 CNS, 89.3%; with SF-295 CNS it was 123%; in the test with SF-539 CNS, 124%; in the test on UACC-257 melanoma, 97.5%. The growth in the test on M14 melanoma was 141%.
In the case of `C=C1C(=O)O[C@H]2[C@H]1CC/C(C(=O)NCCOCCOCC(=O)Nc1ccc(OC)c(C(N)=O)c1O)=C\CC[C@@]1(C)O[C@@H]21`, the growth in the test on NCI-H23 lung is 97.7%; with NCI-H226 lung, 80.7%; in the test on NCI-H322M lung, 94.2%; in the test on HOP-62 NSCLC it was 91.8%; in the test on HOP-92 NSCLC, 92.5%; in the test on NCI-H522 lung, 26.1%. The growth was 84.4% in the test on A549/ATCC NSCLC; 94.3% in the test on 786-0 renal; 73.7% in the test with COLO 205 colon; 101% in the test on DU-145 prostate; 82.6% in the test with K-562 leukemia; 86.9% in the test with MALME-3M melanoma. For the same compound, the growth in the test with MDA-MB-231 breast is 100%; with RXF 393 renal it was 59.6%; in the test on SF-268 CNS, 89.4%; with SF-295 CNS it was 104%; with SF-539 CNS it was 90.7%; in the test with UACC-257 melanoma it was 69.4%. Also, the growth with M14 melanoma is 99.3%.
For the compound `CC1(C)N=C(N)N=C(N)N1c1cccc(CCCCc2ccccc2)c1`, the growth is 10.8% with NCI-H23 lung; 25.9% in the test with NCI-H226 lung; 21.6% in the test on NCI-H322M lung; -23.5% (active) in the test with HOP-62 NSCLC; -30.8% (active) with HOP-92 NSCLC; -42.1% (active) with NCI-H522 lung. Moreover, the growth was -6.95% (active) in the test on A549/ATCC NSCLC; -48.4% (active) in the test with 786-0 renal; -84.7% (active) with COLO 205 colon; 31.1% with DU-145 prostate; -44.7% (active) in the test on K-562 leukemia; -1.54% (active) in the test on MALME-3M melanoma. Also, the growth is 45.4% in the test with MDA-MB-231 breast; 10.8% with SF-268 CNS; 3.96% (active) in the test with SF-295 CNS; 4.72% (active) with SF-539 CNS; -34.8% (active) in the test with UACC-257 melanoma; 6.98% (active) with M14 melanoma.
Take `O=C(Nc1ccc(-n2ccc3c(NC(=O)c4ccccc4)nccc32)cc1)Nc1cccc(C(F)(F)F)c1`: the growth with NCI-H23 lung is 38.7%; in the test with NCI-H226 lung, 44.7%; in the test with NCI-H322M lung, 63.2%; in the test on HOP-62 NSCLC it was 84.5%; with HOP-92 NSCLC, 32.3%; with NCI-H522 lung it was 45.8%. Also, the growth was 7.66% (active) with A549/ATCC NSCLC; 88.1% with 786-0 renal; 64.7% in the test on COLO 205 colon; 31.8% in the test with DU-145 prostate; 21.2% in the test with K-562 leukemia; 73.4% with MALME-3M melanoma. In addition, the growth in the test on MDA-MB-231 breast was 63.7%; in the test with RXF 393 renal it was 10.3%; in the test on SF-268 CNS, 51.8%; in the test on SF-295 CNS, 37.1%; in the test with SF-539 CNS, 44.8%; in the test on UACC-257 melanoma, 68.8%. For the same compound, the growth in the test on M14 melanoma was 43.7%.
On to `CCC1(C(N)=O)CC2C=CC1CC2` (stereo not drawn), for which the growth in the test on NCI-H23 lung is 249%; with NCI-H226 lung it was 109%; in the test on NCI-H322M lung, 114%; in the test with HOP-62 NSCLC, 136%; in the test on HOP-92 NSCLC it was 94.1%; in the test with NCI-H522 lung, 99.1%. The growth was 102% with A549/ATCC NSCLC; 171% with 786-0 renal; 94.8% with COLO 205 colon; 116% in the test with DU-145 prostate; 113% in the test with K-562 leukemia; 113% in the test with MALME-3M melanoma. Moreover, the growth in the test on MDA-MB-231 breast was 97.8%; with RXF 393 renal, 108%; with SF-268 CNS, 110%; in the test on SF-295 CNS, 102%; with SF-539 CNS it was 102%; in the test with UACC-257 melanoma it was 77.1%. In the test on M14 melanoma, the growth is 91.4%.
On to `CN(CCNCc1ccccn1)CCNCc1ccccn1`, for which the growth in the test on NCI-H23 lung was 18.2%; with NCI-H226 lung, -63.6% (active); in the test on NCI-H322M lung, 9.06% (active); with HOP-62 NSCLC, 4.07% (active); with HOP-92 NSCLC it was -7.3% (active); with NCI-H522 lung, 18.9%. The growth in the test with A549/ATCC NSCLC was 0.123% (active); in the test with 786-0 renal it was -3.78% (active); in the test on COLO 205 colon, -5.61% (active); in the test with DU-145 prostate, 11.3%; with K-562 leukemia, 2.92% (active); in the test with MALME-3M melanoma, -21.8% (active). Also, the growth is 1.53% (active) in the test with MDA-MB-231 breast; -24.3% (active) in the test with RXF 393 renal; 20.3% in the test on SF-268 CNS; -6% (active) in the test on SF-295 CNS; 3.15% (active) in the test on SF-539 CNS; -35.8% (active) with UACC-257 melanoma. The growth with M14 melanoma was -18.3% (active).
